Screens as filed in PubChem BioAssay.
Fluor 339 460: intrinsic fluorescence of library compounds, ex339/em460 – biochemical, MLSMR library, data from DPM-DC assay, artefact control, profiling panel; compound autofluorescence, ex339/em460 nm, NADH buffer; active compounds read high; 1 = no-compound wells, NADH background; fluorescence fold increase at 10 µM; hit rate 5.5% among 65,000;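 active = at 10 µM, mean starting fluorescence two-fold or more over control wells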;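 also: signal is the first read of a kinetic run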
A340 absorber: compounds absorbing at 340 nm; compound absorbance at 340 nm, fold over control; fold change at 10 µM; 65,000 tested, under 10 active; AID 708;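 active = at 10 µM dose, initial 340 nm absorbance at least 2 fold that of control wells; inactive = change under 2 fold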;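 also: initial absorbance extrapolated from kinetic A340 decline of NADH oxidation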
Spn DPM-DC inh: blocks S. pneumoniae diphosphomevalonate decarboxylase. purified DPM-DC, PK/LDH coupled NADH fluorescence. calls only at 10 µM. hit rate 0.49% among 65,000;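 active = the 320 compounds with the highest percent inhibition in the single-dose primary screen, excluding strongly autofluorescent ones, cut at about 32% in these data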;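 also: kinetic rate of NADH fluorescence loss reporting ADP formed by the decarboxylase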
PMK inhibit: blocks S. pneumoniae phosphomevalonate kinase; AID 539; hit rate 0.49% among 65,000; inhibition, % at 10 µM; purified PMK, PK/LDH-coupled NADH absorbance 340 nm;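 active = top-ranked compounds by inhibition in the single 10 µM screen, taking a fixed number of the strongest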;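 also: 0% = full reaction with DMSO carrier and 100% = background rate without enzyme reaction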
NADH coupling: blocks coupling enzymes of NAD/NADH assays | IC50, µM (highest dose often 10 µM), inactives show at the top dose inhibition | coupled PK/LDH NADH assays, four targets | hit rate 0.02% among 65,000 | AID 774;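 active = single-dose screening hits from any of four coupled enzyme assays that gave an IC50 when retested across doses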;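 also: the DPM-DC format reads NADH fluorescence rather than 340 nm absorbance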
Spn MK inh: blocks S. pneumoniae mevalonate kinase; inhibition, % at 10 µM; purified MK, PK/LDH-coupled NADH absorbance 340 nm; hit rate 0.48% among 65,000; AID 555;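 active = ranked among the strongest by inhibition in the single 10 µM screen, a fixed top-ranked set picked for dose follow-up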
* = called active by the depositor; [ ] = dose if it differs, or a comment. The list is not random: actives were taken first. Their share in the collection is about 6.5%.

For O=C(c1c[nH]c2ccc(S(=O)(=O)N3CCC4(CC3)OCCO4)cc2c1=O)N1CCOCC1 the results were Fluor 339 460 2.1*, A340 absorber 1.07, PMK inhibit 18.0, NADH coupling 9.0% and Spn MK inh 0.0.
Screening COc1cccc(Oc2coc3c(CN4CCOCC4)c(O)ccc3c2=O)c1 returned Fluor 339 460 3.89*, A340 absorber 1.08, PMK inhibit 10.0, NADH coupling 9.0% and Spn MK inh 8.0.
`COc1nc2ccccc2c(=O)n1OCC(C)C` gave Fluor 339 460 1.1, A340 absorber 1, Spn DPM-DC inh inactive, PMK inhibit 11.0, NADH coupling 6.0% and Spn MK inh 6.0.
`O=C(Nc1ncc(Br)s1)C(Cc1ccccc1)n1cccc1` (stereo unspecified) gave Fluor 339 460 1.11, A340 absorber 0.99, Spn DPM-DC inh inactive, PMK inhibit 0.0, NADH coupling 3.0% and Spn MK inh 9.0.
For CCOC(=O)c1oc2ccccc2c1NC(=O)c1ccc(S(=O)(=O)N2CCCC2)cc1 the results were Fluor 339 460 2.52*, A340 absorber 1.02, Spn DPM-DC inh inactive, PMK inhibit 14.0, NADH coupling 7.0% and Spn MK inh 7.0.
For CCOc1ccc2[nH]c(=O)c(CN(CC3CCCN3CC)C(=O)NCc3ccccc3)cc2c1 (stereo unspecified) the results were Fluor 339 460 3.41*, A340 absorber 1.02, PMK inhibit 19.0, NADH coupling 10.0% and Spn MK inh 0.0.
Screening CC(C(=O)NCc1ccccc1)N(CCN1CCOCC1)C(=O)c1snc(C(N)=O)c1N (stereo unspecified) returned Fluor 339 460 2.35*, A340 absorber 1.03, Spn DPM-DC inh inactive, PMK inhibit 10.0, NADH coupling 13.0% and Spn MK inh 4.0.
CCOc1nc(-c2ccccc2)ccc1-c1noc(-c2ccc(OC)c(OC)c2)n1 was read as Fluor 339 460 1.81, A340 absorber 1.02, Spn DPM-DC inh active[fluoresces], PMK inhibit 14.0, NADH coupling 4.0% and Spn MK inh 4.0.
`C[C@@H]1C[C@H]2[C@@H]3CCC4=CC(=O)C=C[C@]4(C)[C@@]3(F)[C@@H](O)C[C@]2(C)[C@H]1C(=O)CO` gave Fluor 339 460 0.99, A340 absorber 0.98, Spn DPM-DC inh inactive, PMK inhibit 1.0, NADH coupling 2.0% and Spn MK inh 11.0.
For COc1ccc(OC)c(C2C(C(=O)Nc3cccnc3)=C(C)NC3=C2C(=O)CCC3)c1 (stereo unspecified) the results were Fluor 339 460 1.37, A340 absorber 1.04, Spn DPM-DC inh inactive, PMK inhibit 9.0, NADH coupling 5.0% and Spn MK inh 9.0.
For CC12CCC(=O)N1C(C(=O)O)Cc1c2[nH]c2ccccc12 (stereo unspecified) the results were Fluor 339 460 1.1, A340 absorber 1.02, Spn DPM-DC inh inactive, PMK inhibit 13.0, NADH coupling 5.0% and Spn MK inh 2.0.
For COC(=O)c1cnn2c(C)c(Cc3cccc(F)c3)c(C)nc12 the results were Fluor 339 460 2.1*, A340 absorber 1.1, PMK inhibit 11.0, NADH coupling 8.0% and Spn MK inh 4.0.
For O=C(Cn1cc2c(n1)CCCC2)NCc1cccc(Cl)c1 the results were Fluor 339 460 1.12, A340 absorber 1.05, Spn DPM-DC inh inactive, PMK inhibit 17.0, NADH coupling 6.0% and Spn MK inh 0.0.
`COc1nc(C)nc2c1sc(=S)n2C` gave Fluor 339 460 1.15, A340 absorber 1.11, Spn DPM-DC inh inactive, PMK inhibit 2.0, NADH coupling 2.0% and Spn MK inh 4.0.
Screening Cc1cc(-c2cc(N)n(-c3ccccc3)n2)c(C)n1C1CCCC1 returned Fluor 339 460 1.15, A340 absorber 1.07, Spn DPM-DC inh inactive, PMK inhibit 5.0, NADH coupling 2.0% and Spn MK inh 0.0.
For COc1ccc2[nH]c(=O)c(CN(Cc3cccs3)Cc3nnnn3C(C)(C)C)cc2c1 the results were Fluor 339 460 1.76, A340 absorber 1, Spn DPM-DC inh inactive, PMK inhibit 12.0, NADH coupling 6.0% and Spn MK inh 4.0.
Cc1ccc(C)n1-c1ccc(C(=O)NCC2CCCO2)cc1 (stereo unspecified) was read as Fluor 339 460 1.09, A340 absorber 1.01, Spn DPM-DC inh inactive, PMK inhibit 16.0, NADH coupling 6.0% and Spn MK inh 3.0.
For CC(C)CC(C(=O)Nc1oc(-c2ccco2)c(-c2ccco2)c1C#N)N1C(=O)c2ccccc2C1=O (stereo unspecified) the results were Fluor 339 460 1.1, A340 absorber 1.07, Spn DPM-DC inh inactive, PMK inhibit 4.0, NADH coupling 2.0% and Spn MK inh 0.0.
Screening CCCn1nc(NC(=O)CC(C)C)c2cc3ccccc3nc21 returned Fluor 339 460 1.49, A340 absorber 1.05, Spn DPM-DC inh inactive, PMK inhibit 5.0, NADH coupling 4.0% and Spn MK inh 8.0.
COc1ccc(-n2c(SCc3nnc(-c4ccccc4)o3)nnc2-c2ccccc2)cc1 was read as Fluor 339 460 1.08, A340 absorber 0.99, Spn DPM-DC inh inactive, PMK inhibit 26.0*, NADH coupling 9.0% and Spn MK inh 2.0.
Screening Cc1ccc(NC(=O)N(Cc2ccc3c(c2)OCO3)Cc2cc3cc4c(cc3[nH]c2=O)OCCO4)cc1 returned Fluor 339 460 1.45, A340 absorber 1.06, Spn DPM-DC inh inactive, PMK inhibit 8.0, NADH coupling 3.0% and Spn MK inh 0.0.
CC(=O)Nc1ccc(C2NC(=O)c3ccccc3O2)cc1 (stereo unspecified) was read as Fluor 339 460 1.2, A340 absorber 1.05, Spn DPM-DC inh inactive, PMK inhibit 5.0, NADH coupling 2.0% and Spn MK inh 2.0.
Screening COc1ccc(-c2oc3ncnc(NCCCN4CCOCC4)c3c2-c2ccc(OC)cc2)cc1 returned Fluor 339 460 3.75*, A340 absorber 1.12, PMK inhibit 16.0, NADH coupling 17.0% and Spn MK inh 17.0.
Cc1nc2c(C(=O)N3CCN(c4ccccn4)CC3)cnn2c(C)c1Cc1cccc(Cl)c1 was read as Fluor 339 460 1.33, A340 absorber 1.02, Spn DPM-DC inh inactive, PMK inhibit 11.0, NADH coupling 4.0% and Spn MK inh 0.0.
COc1cc2c(cc1OC)-c1cc(OCCN3CCOCC3)nc(=O)n1CC2 was read as Fluor 339 460 3.86*, A340 absorber 1.12, PMK inhibit 1.0, NADH coupling 7.0% and Spn MK inh 12.0.
For CCCn1cnc2c(c1=O)c1nc3ccccc3nc1n2CCc1ccccc1 the results were Fluor 339 460 3.99*, A340 absorber 1.03, PMK inhibit 2.0, NADH coupling 6.0% and Spn MK inh 9.0.
For Cc1c(OC(=O)CNC(=O)OC(C)(C)C)ccc2c3c(c(=O)oc12)CCC3 the results were Fluor 339 460 3.87*, A340 absorber 1.04, PMK inhibit 3.0, NADH coupling 6.0% and Spn MK inh 8.0.
